# In the library only some 5% were active in any assay of this set; here they are far more common.
# USP10 inh: human USP10 deubiquitinase inhibition; Q14694; purified USP10, Ub-rhodamine fluorescence, 60 min; inhibition, % at 20 µM; hit rate 1.1% among 47,000; AID 1645856
# USP8 block: blocks human USP8 ubiquitin-rhodamine cleavage; purified USP8, Ub-rhodamine cleavage fluorescence, 30 min; inhibition, % at 20 µM; hit rate 4.2% among 47,000
# UCHL1 inh: human UCHL1 deubiquitinase inhibition; P09936; purified UCHL1, Ub-rhodamine cleavage fluorescence; inhibition, % at 20 µM; hit rate 0.2% among 47,000
# Target sequence (P09936 whole entry, looked up): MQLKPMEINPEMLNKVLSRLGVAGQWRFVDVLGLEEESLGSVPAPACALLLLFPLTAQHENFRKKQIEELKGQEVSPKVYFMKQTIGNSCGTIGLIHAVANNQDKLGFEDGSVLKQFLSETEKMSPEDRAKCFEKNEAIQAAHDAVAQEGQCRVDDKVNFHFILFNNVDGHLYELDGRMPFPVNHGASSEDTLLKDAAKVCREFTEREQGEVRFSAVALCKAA
# USP7 inh: inhibitors of human USP7 deubiquitinase; purified USP7, Ub-rhodamine cleavage fluorescence; inhibition, % at 20 µM; hit rate 0.3% among 47,000; AID 1645854
# OTUD3 inh: inhibitors of human OTUD3 deubiquitinase. purified OTUD3, Ub-rhodamine fluorescence, 2 h. inhibition, % at 25 µM. hit rate 0.7% among 47,000
# * marks the source's active call; other numbers are inactive results. Cut-off read from the data, not from the text of the source: active = inhibition above about 30%; inactive = the rest.
SMILES,USP10 inh,USP8 block,UCHL1 inh,USP7 inh,OTUD3 inh
Cc1nn(-c2ccccc2)c2[nH]c(=O)c(CNCc3ccc4c(c3)OCO4)cc12,4,77*,1,7,14
COc1ccccc1CNC(=O)CCC1CCCC1,4,3,1,-27,0
Cc1ccccc1NC(=O)CSc1nccn(-c2ccc(F)c(F)c2)c1=O,-7,-218,-5,0,-3
Cc1nc2ccn(Cc3cccnc3)c(=O)c2cc1C(=O)NCCCc1ccccc1,-2,16,2,1,6
CSc1nc2ncn(CC(=O)Nc3ccc(Br)cc3)c(=O)c2s1,6,82*,-3,16,-2
CN1CCCc2cc(C(=O)N3CCCC3)sc21,-2,-6,0,-13,3
Cn1cc2nc(SCC(=O)NCc3ccccc3Cl)n(CC3CC3)c(=O)c2n1,3,42*,-1,-3,0
O=C(Cn1c(=O)c2c(ncn2C2CCCC2)n(Cc2ccccc2)c1=O)NCC1CCCO1 (stereo not drawn),-5,-13,-3,-2,-4
COc1ccc(OCCCC(=O)Nc2ccccc2-c2nc3ccccc3[nH]2)cc1,-8,35*,2,3,-21
O=C(O)c1ccc(NCc2nc3ccccc3n2Cc2ccccc2F)cc1,7,23,-2,-8,3
Cc1ccc(-c2cc(C(F)F)n3ncc(C(=O)Nc4ccc(O)cc4)c3n2)cc1,44*,60*,8,14,9
COc1ccc(-c2nc3ccc(Cl)cn3c2NCCc2ccccc2)cc1,-1,0,0,5,0
CCCc1cc2c(cc1NC(=O)Cc1ccc(F)cc1)OCO2,-2,-1,-3,-11,-5
O=C(COC(=O)c1cc2c(s1)CCC2)c1ccc2[nH]c(=O)[nH]c2c1,4,70*,7,-22,36*
COc1ccc(OCC(=O)Nc2cc(F)c3nc(N4CCOCC4)ccc3c2)cc1,-7,6,0,4,-36
COC(=O)C1Cc2ccccc2CN1Cc1c(O)ccc2ccccc12 (stereo not drawn),2,11,0,1,6
O=C(NCc1cccc(NC(=O)C2CC2)c1)Nc1cccc2ccccc12,13,4,1,3,42*
CC(=O)Nc1cccc(-c2cnc3sc(NCC4CCOCC4)nn23)c1,4,-7,1,0,-1
COc1ccc(-n2ccn3c(CCC(=O)Nc4cccc(C)c4)nnc3c2=O)cc1,26,36*,4,2,5
CCOc1cc2c(cc1OCC)C(c1ccc(OC)cc1)N(c1ccc(OC)c(Cl)c1)C(=O)C2 (stereo not drawn),-4,36*,11,15,2
COC(=O)c1ccccc1NC(=O)COC(=O)CCc1ccccc1,8,35*,6,10,23
c1ccc(C2(c3nc(-c4ccc(-n5cccn5)nc4)no3)CC2)cc1,3,28,0,1,9
COc1cc(Cl)c(NC(=O)C2Cc3ccccc3N2C(=O)c2ccccc2)c(OC)c1 (stereo not drawn),36*,-8,1,1,-2
COc1cccc(CN2C(=O)c3cc4ccccc4n3CC2(C)C(=O)NC2CCCC2)c1 (stereo not drawn),18,35*,6,5,-11
Cc1ccc(CNC(=O)Cn2c(=O)c3sccc3n(CC(=O)Nc3ccc4c(c3)OCCO4)c2=O)cc1,22,7,0,3,-8
SMILES,USP10 inh,USP8 block,UCHL1 inh,USP7 inh,OTUD3 inh
COC[C@H]1CCCN1C(=O)CC[C@H]1CNC(=O)[C@@H]2[C@@H](CCN2Cc2csnn2)N1C,3,31*,6,-5,10
Cc1nn(-c2ccccc2)c2[nH]c(=O)c(CNCCN3CCOCC3)cc12,2,22,2,6,12
Cc1ccccc1N(CC(=O)N1CCN(c2ncccn2)CC1)S(C)(=O)=O,4,0,-4,-7,1
O=C(Cn1c(=O)[nH]c2c(-c3ccccc3)c[nH]c2c1=O)NCc1ccco1,-6,-22,-6,-3,1
CN(C)c1ccc(CNC(=O)c2nnc(C(=O)Nc3ccccc3)s2)cc1,14,37*,0,18,-2
COc1cc(OC)c2c(c1)C(=O)C1=C(COC(C)(O)C1)C2=O (stereo not drawn),0,68*,16,-13,13
COc1ccc(CC(=O)Nc2c(NCc3ccccc3)c3ccccc3oc2=O)cc1,21,91*,4,21,14
COc1cccc(C(=O)Nc2ccc(SC(C)C(=O)Nc3ccc(C(N)=O)cc3)cc2)c1 (stereo not drawn),36*,15,1,7,0
O=C(COC(=O)c1ccc2ncsc2c1)c1ccc2c(c1)OCCO2,-1,-8,0,0,-7

# Screening results: PubChem BioAssay, Buhrlage Lab, Dana-Farber Cancer Institute and Novartis Institutes for BioMedical Research (Cambridge, Mass)
